# According to PubChem BioAssay (Tox21):
# Records with an inconclusive call do not appear. The source made the active and inactive calls. Unless noted, calls follow the shape of the full dose curve.
# Assay: qHTS assay to identify small molecule antagonists of the sonic hedgehog signaling (Shh) pathway - cell viability counter screen (AID 1259367; active = well fitted cell-killing curve with a large enough effect in the repeat runs; also: nearly all actives have a fitted effect of over 55% in size; also: potency is read from the fitted curve at half-maximal effect)
# Settings: NIH/3T3 Gli1-Luc viability, CellTiter-Fluor, 24 h; series mostly up to 92.4 µM; viability change, negative = cytotoxic: at the top concentration
# Method in brief: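 Seed 3T3 Gli1-Luc cells at 2,000 per well; incubate 4 hr; add compound in DMSO, then conditioned medium; incubate at 37C with 5% CO2; add CellTiter-Fluor after 23 hr; read fluorescence 1 hr later.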
# % is scaled to controls: 0 for no effect and ±100 for the full control effect.
Structure (SMILES),"viability change, negative = cytotoxic",Potency
CC1OC(=O)C(C)OC1=O (stereo not given),-1.99% (inactive),–
CC(C)Cc1ccc(C(C)C(=O)OCc2ccccn2)cc1 (stereo not given),6.73% [at 42.5 µM] (inactive),–
CCOc1ccc(O)cc1,-8.79% (inactive),–
CC(=O)c1cccc([N+](=O)[O-])c1,0.683% (inactive),–
CC1CCC(=O)C1=O (stereo not given),2.87% (inactive),–
O=C(O)c1ccco1,-1.45% (inactive),–
CN1Cc2cc(C(=O)N3CCC(C4CCNCC4)CC3)ccc2NC(CC(=O)O)C1=O (stereo not given),0.804% [at 42.5 µM] (inactive),–
CCOc1ccc(N)c([N+](=O)[O-])c1,-16.2% (inactive),–
Nc1ccc([N+](=O)[O-])c(C(F)(F)F)c1,-0.264% [at 42.5 µM] (inactive),–
CCCCCCCCCCO[C@@H]1O[C@H](CO)[C@@H](O)[C@H](O)[C@H]1O,2.1% (inactive),–
O=P(O)(OCc1ccccc1)OCc1ccccc1,4.39% (inactive),–
C=CC1CC2C=CC1C2 (stereo not given),-6.68% (inactive),–
Brc1c2ccccc2c(Br)c2ccccc12,-7.11% [at 8.39 µM] (inactive),–
Brc1c2ccccc2cc2ccccc12,-4.15% (inactive),–
O=C(OCCc1ccccc1)c1ccccc1,-4.45% (inactive),–
CCC(CC)Nc1ccc(C)c(C)c1,-6.64% (inactive),–
COc1ccc(C(=O)c2ccc(OC)cc2O)c(O)c1,-28.9% (inactive),–

Structure (SMILES),"viability change, negative = cytotoxic",Potency
c1ccc(C(O[C@H]2CCCN(CCc3ccc4c(c3)OCO4)C2)c2ccccc2)cc1,0.689% [at 42.5 µM] (inactive),–
C[C@@H]1C[C@H]2[C@@H]3CCC4=CC(=O)C=C[C@]4(C)[C@@]3(F)[C@@H](O)C[C@]2(C)[C@@]1(O)C(=O)COC(=O)c1ccncc1,-4.42% [at 42.5 µM] (inactive),–
CCCCCCCCCOS(=O)(=O)O,4.95% (inactive),–
C/C=C(/C(=C/C)c1ccc(OC(C)=O)cc1)c1ccc(OC(C)=O)cc1,-14.2% [at 42.5 µM] (inactive),–
ClCCOCCOCCCl,0.903% (inactive),–
O=C1CCC(=O)O1,4.08% (inactive),–
C=C1[C@H]2CC[C@@H]3[C@H]2C(C)(C)CCC[C@]13C,-0.201% (inactive),–
COC(C)OC,2.86% (inactive),–
Cc1oc(-c2ccccc2)nc1CCOc1cccc2c1ccn2CCC(=O)O,–,6.86 µM (active)
C[N+](C)(C)CCOC(=O)CCC(=O)OCC[N+](C)(C)C,1.23% [at 42.5 µM] (inactive),–
CCCC(=O)Nc1ccc(O)c(C(C)=O)c1,2.45% [at 42.5 µM] (inactive),–
CCCCc1nc2cccnc2n1Cc1ccc(-c2ccccc2-c2nnn[nH]2)cc1,–,17.2 µM (active)
CC1=CC=C(C(C)C)CC1,1.68% (inactive),–
C=CCOc1ccccc1OCC(O)CNC(C)C (stereo not given),1.05% [at 42.5 µM] (inactive),–
c1cc(CCCc2ccncc2)ccn1,14.3% (inactive),–
Cc1cc(C(=O)O)ccc1[N+](=O)[O-],3.23% (inactive),–
CN(C)c1ccc(CCO)cc1,-0.0215% (inactive),–

# Assay: qHTS assay to identify small molecule agonists of the sonic hedgehog signaling (Shh) pathway (AID 1259368);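 also: NIH/3T3-derived 3T3Gli1-Luc cells carrying a stable Gli1-driven firefly luciferase reporter; nearly all actives have a fitted effect of over 15% in size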
# Settings: NIH/3T3 Gli1-Luc reporter, luciferase, 24 h, active compounds read high; series mostly up to 92.4 µM; activity change: at the top concentration
# Method in brief: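 NIH/3T3-derived 3T3Gli1-Luc cells with stably integrated Gli1-driven firefly luciferase, 2,000 cells/well, compounds added after 4 hr. Incubated 24 hr at 37C, 5% CO2; luminescence read after 30 min with luciferase reagent at room temperature.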
row,Structure (SMILES),activity change
1,CC1OC(=O)C(C)OC1=O (stereo not given),0.164% (inactive)
2,CC(C)Cc1ccc(C(C)C(=O)OCc2ccccn2)cc1 (stereo not given),1.79% [at 42.5 µM] (inactive)
3,CCOc1ccc(O)cc1,0.964% (inactive)
4,CN1C[C@H]2c3ccccc3Oc3ccc(Cl)cc3[C@@H]2C1,-0.101% [at 42.5 µM] (inactive)
5,CC(=O)c1cccc([N+](=O)[O-])c1,-1.96% (inactive)
6,CC1CCC(=O)C1=O (stereo not given),-0.485% (inactive)
7,O=C(O)c1ccco1,-0.883% (inactive)
8,CN1Cc2cc(C(=O)N3CCC(C4CCNCC4)CC3)ccc2NC(CC(=O)O)C1=O (stereo not given),0.266% [at 42.5 µM] (inactive)
9,CCOc1ccc(N)c([N+](=O)[O-])c1,-0.0593% (inactive)
10,Nc1ccc([N+](=O)[O-])c(C(F)(F)F)c1,-0.0264% [at 42.5 µM] (inactive)
11,CCCCCCCCCCO[C@@H]1O[C@H](CO)[C@@H](O)[C@H](O)[C@H]1O,-1.81% (inactive)
12,O=P(O)(OCc1ccccc1)OCc1ccccc1,-2.67% (inactive)
13,C=CC1CC2C=CC1C2 (stereo not given),-0.0236% (inactive)
14,Brc1c2ccccc2c(Br)c2ccccc12,-0.511% [at 8.39 µM] (inactive)
15,Brc1c2ccccc2cc2ccccc12,0.983% (inactive)
16,O=C(OCCc1ccccc1)c1ccccc1,11% (inactive)
17,CCC(CC)Nc1ccc(C)c(C)c1,0.287% (inactive)

row,Structure (SMILES),activity change
1,COc1ccc(C(=O)c2ccc(OC)cc2O)c(O)c1,5.93% (inactive)
2,c1ccc(C(O[C@H]2CCCN(CCc3ccc4c(c3)OCO4)C2)c2ccccc2)cc1,-0.0858% [at 42.5 µM] (inactive)
3,C[C@@H]1C[C@H]2[C@@H]3CCC4=CC(=O)C=C[C@]4(C)[C@@]3(F)[C@@H](O)C[C@]2(C)[C@@]1(O)C(=O)COC(=O)c1ccncc1,-1.84% [at 42.5 µM] (inactive)
4,CCCCCCCCCOS(=O)(=O)O,-2.05% (inactive)
5,C/C=C(/C(=C/C)c1ccc(OC(C)=O)cc1)c1ccc(OC(C)=O)cc1,-0.971% [at 42.5 µM] (inactive)
6,ClCCOCCOCCCl,0.473% (inactive)
7,O=C1CCC(=O)O1,-2.13% (inactive)
8,C=C1[C@H]2CC[C@@H]3[C@H]2C(C)(C)CCC[C@]13C,-1.37% (inactive)
9,COC(C)OC,0.167% (inactive)
10,Cc1oc(-c2ccccc2)nc1CCOc1cccc2c1ccn2CCC(=O)O,0.382% (inactive)
11,CCCC(=O)Nc1ccc(O)c(C(C)=O)c1,-1.83% [at 42.5 µM] (inactive)
12,CCCCc1nc2cccnc2n1Cc1ccc(-c2ccccc2-c2nnn[nH]2)cc1,-1.21% (inactive)
13,CC1=CC=C(C(C)C)CC1,-1.14% (inactive)
14,c1cc(CCCc2ccncc2)ccn1,0.0029% (inactive)
15,Cc1cc(C(=O)O)ccc1[N+](=O)[O-],0.421% (inactive)
16,CN(C)c1ccc(CCO)cc1,-0.362% (inactive)

# Assay: qHTS assay to identify small molecule antagonists of the sonic hedgehog signaling (Shh) pathway (AID 1259369); also: nearly all actives have a fitted effect of over 45% in size; also: potency is read from the fitted curve at half-maximal effect
# Settings: NIH/3T3 Gli1-Luc reporter, Shh antagonist, luminescence 24 h; series mostly up to 92.4 µM; activity change, negative = inhibition: at the top concentration
# Method in brief: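 NIH/3T3-derived Gli1-Luc reporter cells plated 4 h, dosed with compound, then stimulated with conditioned medium for 24 h at 37 C. Firefly luciferase luminescence read after 30 min with detection reagent at room temperature.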
Structure (SMILES),"activity change, negative = inhibition",Potency
CC1OC(=O)C(C)OC1=O (stereo not given),2.75% (inactive),–
CCOc1ccc(O)cc1,–,15.4 µM (active)
CC(=O)c1cccc([N+](=O)[O-])c1,11.2% (inactive),–
CC1CCC(=O)C1=O (stereo not given),0.813% (inactive),–
O=C(O)c1ccco1,0% (inactive),–
CN1Cc2cc(C(=O)N3CCC(C4CCNCC4)CC3)ccc2NC(CC(=O)O)C1=O (stereo not given),16.9% [at 42.5 µM] (inactive),–
CCOc1ccc(N)c([N+](=O)[O-])c1,-3.55% (inactive),–
CCCCCCCCCCO[C@@H]1O[C@H](CO)[C@@H](O)[C@H](O)[C@H]1O,–,61.1 µM (active)
C=CC1CC2C=CC1C2 (stereo not given),3.43% (inactive),–
Brc1c2ccccc2c(Br)c2ccccc12,2.55% [at 8.39 µM] (inactive),–
Brc1c2ccccc2cc2ccccc12,12.5% (inactive),–
O=C(OCCc1ccccc1)c1ccccc1,104% (inactive),–
c1ccc(C(O[C@H]2CCCN(CCc3ccc4c(c3)OCO4)C2)c2ccccc2)cc1,-19.7% [at 42.5 µM] (inactive),–
C[C@@H]1C[C@H]2[C@@H]3CCC4=CC(=O)C=C[C@]4(C)[C@@]3(F)[C@@H](O)C[C@]2(C)[C@@]1(O)C(=O)COC(=O)c1ccncc1,3.22% [at 42.5 µM] (inactive),–
CCCCCCCCCOS(=O)(=O)O,17.1% (inactive),–
C/C=C(/C(=C/C)c1ccc(OC(C)=O)cc1)c1ccc(OC(C)=O)cc1,–,29.8 µM (active)
ClCCOCCOCCCl,1.88% (inactive),–
O=C1CCC(=O)O1,20.1% (inactive),–
C=C1[C@H]2CC[C@@H]3[C@H]2C(C)(C)CCC[C@]13C,-6.61% (inactive),–
COC(C)OC,-0.164% (inactive),–
Cc1oc(-c2ccccc2)nc1CCOc1cccc2c1ccn2CCC(=O)O,-16.6% (inactive),–
C[N+](C)(C)CCOC(=O)CCC(=O)OCC[N+](C)(C)C,0.521% [at 42.5 µM] (inactive),–
CCCC(=O)Nc1ccc(O)c(C(C)=O)c1,-11.9% [at 42.5 µM] (inactive),–
CC1=CC=C(C(C)C)CC1,0% (inactive),–
C=CCOc1ccccc1OCC(O)CNC(C)C (stereo not given),-1.71% [at 42.5 µM] (inactive),–
c1cc(CCCc2ccncc2)ccn1,-26.5% (inactive),–
Cc1cc(C(=O)O)ccc1[N+](=O)[O-],0% (inactive),–
CN(C)c1ccc(CCO)cc1,5.95% (inactive),–
